# Measurements from PubChem BioAssay.
# Active and inactive are the calls of the source. The rule behind the calls is not given here.
# Target: Pantothenate synthetase (Mycobacterium tuberculosis (strain ATCC 25618 / H37Rv)) (UniProt P9WIL5)
# Assay: Recombinant Mtb pantothenate synthetase (PanC) inhibitors, coupled enzyme, confirmatory (AID 375);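 note: 0% = full reaction with vehicle and 100% = no enzyme background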
# Conditions: coupled enzyme assay; at 10 µM, hits give high values
# Pantothenate synthetase (Mycobacterium tuberculosis (strain ATCC 25618 / H37Rv)), sequence (P9WIL5 whole entry, looked up): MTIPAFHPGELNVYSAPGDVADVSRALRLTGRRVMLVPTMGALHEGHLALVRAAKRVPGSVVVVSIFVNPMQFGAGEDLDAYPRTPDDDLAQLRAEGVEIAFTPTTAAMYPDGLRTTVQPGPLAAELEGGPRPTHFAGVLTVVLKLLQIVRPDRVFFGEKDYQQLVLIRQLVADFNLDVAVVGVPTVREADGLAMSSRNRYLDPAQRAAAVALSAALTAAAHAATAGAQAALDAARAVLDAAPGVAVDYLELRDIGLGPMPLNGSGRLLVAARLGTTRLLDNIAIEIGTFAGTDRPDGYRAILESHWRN
row,SMILES,inhibition
1,CCCCCn1c(CN2CCN(C(=O)c3ccco3)CC2)nc2c1c(=O)n(C)c(=O)n2C,1% (inactive)
2,COc1ccc(NC(=O)c2cnc3n(c2=O)CCS3)cc1OC,0% (inactive)
3,Cc1cccc(C2CC(c3ccc(Br)cc3)Nc3nc(N)nn32)c1 (stereo not drawn),0% (inactive)
4,COc1ccccc1OCc1ccc(C(=O)NC(C)(C)C)o1,2% (inactive)
5,CCn1c(SCC(=O)Nc2ccc3c(c2)OCO3)nnc1-c1cnccn1,0% (inactive)
6,COC(=O)NCC(c1cccnc1)N1CCOCC1 (stereo not drawn),0% (inactive)
7,COCCSc1nnc(NC(=O)Cc2ccccc2OC)s1,4% (inactive)
8,Cn1c(=O)oc2cc(S(=O)(=O)N3CCCC(C(=O)NCC4COc5ccccc5O4)C3)ccc21 (stereo not drawn),0% (inactive)
9,Cc1cc(C)n(CC(=O)O)n1,0% (inactive)
10,CCOC(=O)CSC1=Nc2ccccc2C2=NC(CC(=O)NCc3ccc(OC)cc3)C(=O)N12 (stereo not drawn),2% (inactive)
11,COc1ccc2nc3oc(C(=O)N4CCCCC4)cc3cc2c1,12% (inactive)
12,C=CCOc1ccc(C2C(C(=O)c3ccco3)=C(O)C(=O)N2Cc2cccnc2)cc1 (stereo not drawn),0% (inactive)
13,Cc1ccc(C)c(Cn2c(=O)n(CCC(=O)NCc3ccco3)c(=O)c3sccc32)c1,9% (inactive)
14,COC(=O)c1ccc(-n2nnnc2SCc2nn[nH]n2)cc1,0% (inactive)
15,Cc1ccc(NC2=NC3(CCCCC3)N=C(N)N2)c(C)c1,3% (inactive)
16,O=C(CSc1nc2ccccc2n1CC(=O)N1CCCC1)Nc1nccs1,0% (inactive)
17,Cc1cc(C)cc(NC(=O)c2nnn(Cc3cc(C)ccc3C)c2N)c1,0% (inactive)
18,O=C(Nc1cccc2ccccc12)N1CCN(c2ccccc2)CC1,3% (inactive)
19,CC1(C)Cc2cccc(OCC(=O)O)c2O1,5% (inactive)
20,COc1ccc(-n2cc(-c3ccccc3)c3c(N4CCN(CCO)CC4)ncnc32)cc1,0% (inactive)
21,c1nnc(NC2=NCCCCC2)s1,0% (inactive)
22,O=c1ccc2cc3c([nH]c4ccc(Br)cc43)oc-2c1O,0% (inactive)
23,c1ccc(-c2noc(-c3cccnc3)n2)nc1,0% (inactive)
